From PubChem BioAssay (NCATS)
Inconclusive results are not listed. Calls of active or inactive are those of the source. Calls come from the whole dose curve; as a rule, active = well fitted inhibition curve with a large enough effect; inconclusive = small, poorly fitted or top-dose-only effect; inactive = flat fitted curve, though single readings scatter. Square brackets hold non-standard residues; d marks the D form. Peptide text beside a SMILES is read from it. Orn = NCCC[CH](N)C(=O)O

What was measured:
Experiment in all cases: qHTS profiling for inhibitors of Plasmodium falciparum proliferation (AID 504749); note: nearly all actives have a fitted effect of over 60% in size
Details in all cases: P. falciparum in erythrocytes, SYBR Green DNA, 72 h; series mostly up to 28.7 µM
7G8 = test system: 7G8
Summary of the method: (§1)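 Fluorescence of SYBR Green-bound parasite DNA, read at 485/535 nm, served as the growth measure. Infected erythrocytes were cultured with compound 72 h; artemisinin (0.29 uM) and DMSO wells defined the normalization range.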

C2A = test system: C2A
Summary of the method: as §1

CP192 = test system: CP192
Summary of the method: as §1

CP194 = test system: CP194
Summary of the method: as §1

CP203 = test system: CP203
Summary of the method: as §1

CP217 = test system: CP217
Summary of the method: as §1

CP237 = test system: CP237
Summary of the method: as §1

CP266 = test system: CP266
Summary of the method: as §1

CP268 = test system: CP268
Summary of the method: as §1

CP269 = test system: CP269
Summary of the method: as §1

CP291 = test system: CP291
Summary of the method: as §1

CP315 = test system: CP315
Summary of the method: as §1

CP329 = test system: CP329
Summary of the method: as §1

DIV30 = test system: DIV30
Summary of the method: as §1

HB3 = test system: HB3
Summary of the method: as §1

JCK = test system: JCK
Summary of the method: as §1

P94_40 = test system: P94_40
Summary of the method: as §1

PC26 = test system: PC26
Summary of the method: as §1

SC27B = test system: SC27B
Summary of the method: as §1

TAB109 = test system: TAB109
Summary of the method: as §1

Measured: Potency
Potency is the fitted concentration of half-maximal effect.

CC(C)CC1NC(=O)C(CCCN)NC(=O)C(C(C)C)NC(=O)C2CCCN2C(=O)C(Cc2ccccc2)NC(=O)C(CC(C)C)NC(=O)C(CCCN)NC(=O)C(C(C)C)NC(=O)C2CCCN2C(=O)C(Cc2ccccc2)NC1=O (centres undefined) (cyclo(FPV[Orn]LFPV[Orn]L); configuration not given here)
active: 7G8 0.3 nM | C2A 2.5 nM | CP192 1.7 nM | CP194 1.3 nM | CP203 1.3 nM | CP217 2.2 nM | CP237 0.9 nM | CP266 1.9 nM | CP268 13.5 nM | CP269 1.3 nM | CP291 0.4 nM | CP315 1.7 nM | CP329 1.9 nM | DIV30 0.4 nM | HB3 3.5 nM | JCK 56.2 nM | P94_40 0.4 nM | PC26 1.1 nM | SC27B 6.3 nM | TAB109 1.1 nM

CCC(Oc1ccccc1)C(=O)NC1C(=O)N2C1SC(C)(C)C2C(=O)O (centres undefined)
not listed: CP192
inactive: all other assays above

CC(=O)OCC1=C(C(=O)O)N2C(=O)C(NC(=O)Cc3ccccc3)C2SC1 (centres undefined)
inactive: all assays above
